Test results: the supplement of paper PMC9262897, “Low-cost anti-mycobacterial drug discovery using engineered E. coli” (Nature Communications, 2022)
Where a name gives a salt, the structure may show the parent alone. ± gives the standard deviation of the averaged measurements.

Test system: E. coli TESEC Mtb Alr
Assay: growth (OD600 after 10 h); higher = more growth (less inhibition)
Conditions: compound 0.1 mM
Procedure: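 TESEC Mtb Alr E. coli, or the Alr+ wild-type control, in 384-well plates with Prestwick library compounds at 0.1 mM and 1% DMSO, across arabinose induction levels of 1E3 to 1E7 nM. Growth is read as OD600 after 10 h at 37 °C in triplicate biological replicates.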

[1] = arabinose 1000 nM, raw OD600 reference: median of DMSO wells 0.294, cell-free background 0.041
[2] = arabinose 10000 nM, raw OD600 reference: median of DMSO wells 0.264, cell-free background 0.041
[3] = arabinose 100000 nM, raw OD600 reference: median of DMSO wells 0.201, cell-free background 0.041
[4] = arabinose 1000000 nM, raw OD600 reference: median of DMSO wells 0.193, cell-free background 0.041
[5] = arabinose 10000000 nM, raw OD600 reference: median of DMSO wells 0.146, cell-free background 0.041

| SMILES | growth [1] | growth [2] | growth [3] | growth [4] | growth [5] |
| --- | --- | --- | --- | --- | --- |
| O=C(O)c1cc(=O)c2c(OCC(O)COc3cccc4oc(C(=O)O)cc(=O)c34)cccc2o1 [Cromolyn disodium salt] | 0.311 ± 0.019 | 0.275 ± 0.0036 | 0.21 ± 0.014 | 0.201 ± 0.011 | 0.14 ± 0.0057 |
| COc1cc(N)c(Cl)cc1C(=O)NC1CCN(CCCOc2ccc(F)cc2)CC1OC (stereo not given) [Cisapride] | 0.2892 ± 0.0012 | 0.2613 ± 0.0016 | 0.201 ± 0.03 | 0.155 ± 0.0047 | 0.148 ± 0.0037 |
| CCC(Cc1c(I)cc(I)c(N)c1I)C(=O)O (stereo not given) [Iopanoic acid] | 0.0987 ± 0.0055 | 0.0635 ± 0.0046 | 0.097 ± 0.003 | 0.0566 ± 0.001 | 0.0777 ± 0.0027 |
| CC(C)(C)NC(=O)[C@@H]1C[C@@H]2CCCC[C@@H]2CN1C[C@@H](O)[C@H](Cc1ccccc1)NC(=O)[C@H](CC(N)=O)NC(=O)c1ccc2ccccc2n1 [Saquinavir mesylate] | 0.0535 ± 0.0019 | 0.0491 ± 0.0035 | 0.0468 ± 0.0011 | 0.051 ± 0.0027 | 0.0524 ± 0.0032 |
| CCC(C)n1ncn(-c2ccc(N3CCN(c4ccc(OCC5COC(Cn6cncn6)(c6ccc(Cl)cc6Cl)O5)cc4)CC3)cc2)c1=O (stereo not given) [Itraconazole] | 0.321 ± 0.01 | 0.258 ± 0.0035 | 0.251 ± 0.012 | 0.171 ± 0.017 | 0.148 ± 0.005 |
| CO[C@@]1(NC(=O)Cc2cccs2)C(=O)N2C(C(=O)O)=C(COC(N)=O)CS[C@@H]21 [Cefoxitin sodium salt] | 0.0385 ± 0.0017 | 0.0398 ± 0.0004 | 0.0383 ± 0.0013 | 0.03983 ± 0.00029 | 0.0389 ± 0.00036 |
| CC[C@]12CCCN3CCc4c(n(c5ccccc45)C(=O)C1)[C@@H]32 [Eburnamonine (-)] | 0.238 ± 0.0081 | 0.257 ± 0.0031 | 0.144 ± 0.0086 | 0.124 ± 0.004 | 0.135 ± 0.0057 |
| Cn1c([N+](=O)[O-])cnc1COC(N)=O [Ronidazole] | 0.296 ± 0.007 | 0.27 ± 0.0076 | 0.161 ± 0.0087 | 0.149 ± 0.0036 | 0.164 ± 0.0025 |
